Measured values: article PMC4336329 (PLoS ONE, 2015)
Screen size: about 310,000 compounds; about 14,000 (4.5%) showed an effect of 50% or more. The effect is printed as a negative number. This is one part of a sample in which strong results are shown more often than they occur.

biological target: human ether-à-go-go-related gene (hERG) potassium channel (human, UniProt Q12809); experiment: primary screen, population patch clamp on CHO cells stably expressing hERG; higher = less effect of the substance
Sequence (Q12809 whole entry, looked up): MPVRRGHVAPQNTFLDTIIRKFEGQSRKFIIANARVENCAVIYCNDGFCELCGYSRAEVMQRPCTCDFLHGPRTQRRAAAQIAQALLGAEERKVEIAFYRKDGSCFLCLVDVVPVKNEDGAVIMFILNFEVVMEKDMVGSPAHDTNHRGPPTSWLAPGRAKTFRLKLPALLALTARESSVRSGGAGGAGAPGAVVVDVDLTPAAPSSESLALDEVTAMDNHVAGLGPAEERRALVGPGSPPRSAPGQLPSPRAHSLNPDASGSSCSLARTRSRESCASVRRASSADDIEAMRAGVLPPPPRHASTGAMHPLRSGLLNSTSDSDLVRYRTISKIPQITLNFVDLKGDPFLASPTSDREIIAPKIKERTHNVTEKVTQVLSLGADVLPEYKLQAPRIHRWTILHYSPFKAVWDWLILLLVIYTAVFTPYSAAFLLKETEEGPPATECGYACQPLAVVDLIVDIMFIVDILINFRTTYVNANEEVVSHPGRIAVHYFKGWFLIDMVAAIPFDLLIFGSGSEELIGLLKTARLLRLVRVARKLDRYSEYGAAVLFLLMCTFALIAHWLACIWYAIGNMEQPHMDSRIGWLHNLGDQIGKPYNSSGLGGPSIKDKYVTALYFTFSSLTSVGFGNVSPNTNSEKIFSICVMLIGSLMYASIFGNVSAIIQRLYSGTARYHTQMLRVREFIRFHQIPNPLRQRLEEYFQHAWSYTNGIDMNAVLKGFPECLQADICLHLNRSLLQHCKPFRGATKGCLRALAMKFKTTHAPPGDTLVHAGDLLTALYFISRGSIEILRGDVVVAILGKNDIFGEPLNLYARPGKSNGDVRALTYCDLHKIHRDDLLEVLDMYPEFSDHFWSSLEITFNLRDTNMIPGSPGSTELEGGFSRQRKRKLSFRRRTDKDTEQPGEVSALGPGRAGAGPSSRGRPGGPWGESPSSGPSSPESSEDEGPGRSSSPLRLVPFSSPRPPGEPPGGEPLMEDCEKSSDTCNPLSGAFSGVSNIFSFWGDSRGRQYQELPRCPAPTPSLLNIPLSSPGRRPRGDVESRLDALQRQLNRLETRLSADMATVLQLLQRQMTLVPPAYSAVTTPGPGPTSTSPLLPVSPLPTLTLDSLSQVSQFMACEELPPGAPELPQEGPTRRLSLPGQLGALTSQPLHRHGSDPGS
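Note: peak tail current of the secondary pulse compared with the same well before compound.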

| SMILES | hERG current change (%, negative = inhibition) at 10uM [%] |
| --- | --- |
| Cc1cc(C)cc(OCC(=O)O/N=C(\N)Cc2ccc([N+](=O)[O-])cc2)c1 | -2.56 |
| CCC1CCCCN1CCCNC(=O)CS(=O)Cc1nc(-c2ccc(OC)c(OC)c2)oc1C (stereo not shown) | 5.21 |
| CCn1c(CC(=O)Nc2cccc(OC)c2)nnc1SCC(=O)Nc1nccs1 | -2.39 |
| Cc1ccc(NC(=O)NCC2CCN(Cc3cc(C)ccc3Cl)CC2)c(C)c1 | -58.3 |
| COc1cc(/C=C/C(=O)OCC(=O)c2c(N)n(C)c(=O)n(C)c2=O)ccc1OC(F)F | 6.4 |
| O=C(CN(Cc1ccc(Cl)cc1)C(=O)c1csnn1)NCc1ccccc1 | -56.7 |
| C=CCNCC(=O)NN=C(c1ccccc1)c1ccccc1 | -68.5 |
| O=C1c2ccccc2C(=O)N1Cc1nc2ccccc2c(=O)n1Cc1ccco1 | 21.3 |
| CC(C)CCNC(=O)c1cc(-c2cccs2)nc2ccccc12 | 5.1 |
| COc1cc(C2C(C(=O)c3cccs3)=C(O)C(=O)N2CCN2CCOCC2)cc(OC)c1OC (stereo not shown) | 14.3 |
| CN(C)S(=O)(=O)c1ccc(Cl)c(NC(=O)COC(=O)CN2C(=O)C3CCCCC3C2=O)c1 (stereo not shown) | 6.74 |
| O=C(NCc1ccco1)c1cccc(S(=O)(=O)N2CCOCC2)c1 | -4.97 |
| COC(=O)CSc1nnc(CNC(=O)c2ccc(S(=O)(=O)N3CCOCC3)cc2)n1C | 23.7 |
| CCOC(=O)C1CCCN(C(=O)CCCn2nc(C)n3c(cc4sccc43)c2=O)C1 (stereo not shown) | -49.3 |
| CCN1CCN(c2ncc(C(=O)Nc3ccccc3C(=O)OC)c3ccccc23)CC1 | -47.2 |
| COc1ccc(CC(=O)Nc2cc(C)on2)cc1OC | 2.2 |
| O=C(NCc1ccccc1Cl)C1CCN(S(=O)(=O)c2ccc(F)cc2)CC1 | -45.6 |
| O=C(CSc1nc(-c2ccccc2)cc(=O)[nH]1)N1CCOCC1 | 5.84 |
| CCOC(=O)c1ccc2c(c1)n(CC)c(/C=C/N(C)c1ccccc1)[n+]2CC.[I-] | -74.3 |
| COc1ccc(S(=O)(=O)NCC(c2ccc(C)cc2)N2CCN(C)CC2)cc1 (stereo not shown) | -51.9 |
| Cc1ccc(/C=N/NS(=O)(=O)c2ccc([N+](=O)[O-])cc2)o1 | 26.4 |
| Cc1cccc2cc(CN(CC3CCCO3)C(=S)Nc3ccccc3)c(=O)[nH]c12 (stereo not shown) | 2.39 |
| O=C(CSC(=S)N1CCCC1)N1CCN(S(=O)(=O)c2cccc([N+](=O)[O-])c2)CC1 | 5.69 |
| O=C(Nc1ccccc1C(=O)O)c1ccc(NC(=O)c2ccc(Br)o2)cc1 | 11.7 |
| COc1ccc(C(=O)N2CCN(C(=O)c3cc(OC)c(OC)c(OC)c3)CC2)cc1 | -17.4 |
| CCCSc1nc2sc3c(c2c(=O)n1CC)CC(C)(C)OC3 | 3.41 |
| O=C(Nc1ccc2c(c1)OCCO2)C1CCN(C(=O)c2ccc(Br)cc2)CC1 | -52.7 |

| SMILES | hERG current change (%, negative = inhibition) at 10uM [%] |
| --- | --- |
| Cc1ccc(S(=O)(=O)CCC(=O)N2CCN(c3ccc([N+](=O)[O-])cc3)CC2)cc1 | -70.8 |
| O=C(c1cc(-c2ccncc2)nc2ccccc12)N1CCN(c2ccccc2O)CC1 | -64.3 |
| CS(=O)(=O)c1ccc2nc(NC(=O)c3cc(-c4ccccc4)nn3-c3ccccc3)sc2c1 | 8.38 |
| CC(=O)c1ccc(NC(=O)C(C)NCc2ccccc2Cl)cc1 (stereo not shown) | -0.834 |
| Cc1ccc(S(=O)(=O)c2cc3c(=O)n4ccccc4nc3n(Cc3ccco3)c2=N)cc1 | -11.2 |
| COc1cc(NC(=O)c2ccc(COCC(F)(F)F)cc2)cc(OC)c1OC | 1.25 |
| O=C(O)C(=O)O.O=C(c1ccco1)N1CCN(Cc2cccc3ccccc23)CC1 | -24.3 |
| Cc1ccc(NC(=O)NCCN2CCCCC2)cc1 | -11 |
| C/C=C/c1ccc(OCCCCOc2ccc(OC)cc2)c(OC)c1 | -7.09 |
| O=C(NCC(c1cccnc1)N1CCN(c2ccc(F)cc2)CC1)c1ccco1 (stereo not shown) | -47.7 |
| COc1ccc(C(C(=O)NC2CCCCC2)N(C(=O)c2ccco2)c2ccccc2C(C)=O)cc1OC (stereo not shown) | 9.15 |
| CC(C)OCCCNC(=O)c1cc(Sc2ccc(F)cc2)nc2ccccc12 | -5.77 |
| CCC(Sc1nc2ccccc2c(=O)n1CCN1CCOCC1)C(=O)NCc1cccnc1 (stereo not shown) | -37 |
| c1ccc(-c2oc3ncnc(NCCCn4ccnc4)c3c2-c2ccccc2)cc1 | -69.9 |
| C=CCn1c(SCc2cccc(F)c2)nc2cc(C(=O)N3CCC(C(N)=O)CC3)ccc2c1=O | -34.7 |
| COCCNC(=O)CCC1CCN(Cc2ccc(-c3ccccc3)cc2)CC1 | -63.6 |
| CC1CN(S(=O)(=O)c2cccc(C(=O)N(CCc3ccccc3)Cc3ccccc3)c2)CC(C)O1 (stereo not shown) | -7 |
| O=C(COc1ccccc1Cl)N1CCCC1 | 5.64 |
| COc1ccc(NC(=O)c2cc([N+](=O)[O-])ccc2N2CCNCC2)cc1 | -44.5 |
| CN1C(=O)NC(c2ccccc2Cl)C2=C1CC(C)(C)CC2=O (stereo not shown) | 5.71 |
| CC(=O)Nc1nnc(SCC(=O)N2C(C)CCCC2C)s1 (stereo not shown) | 12.9 |
| COc1ccc(C(=O)OCC(=O)NCCN2C(=O)CSC2=O)cc1 | -1.03 |
| Cc1ccc(CN(C)Cc2cc(=O)oc3cc(C)c(Cl)cc23)cc1 | 14.9 |
| COc1ccc(C(=O)NC2CCCCCC2)cc1OC1CCN(C(C)=O)CC1 | -4.48 |
| Cc1noc(C)c1COc1ccc(C(=O)OCC(N)=O)cc1 | 18 |
| COc1cc(C(=O)N2CCCN(c3nc4cc(C)ccc4cc3C#N)CC2)cc(OC)c1OC | -53.5 |
| O=C(Cc1ncc(C(F)(F)F)cc1Cl)N1CCN(c2ccccn2)CC1 | -17.2 |

| SMILES | hERG current change (%, negative = inhibition) at 10uM [%] |
| --- | --- |
| O=C1N(Cc2cccnc2)C[C@@H]2C[C@@H](c3ccc(C(F)(F)F)cc3)N3CCC[C@@]123 | -53.9 |
| COc1ccc(/C=C/C(=O)OCC(=O)c2c(N)n(C)c(=O)n(C)c2=O)cc1 | 5.38 |
| O=C1Nc2ccccc2C1(O)c1ccccc1O (stereo not shown) | 34.6 |
| O=C(c1ccco1)N1CCN(C2CC(=O)N(c3ccc4c(c3)OCO4)C2=O)CC1 (stereo not shown) | -16.8 |
| CCn1c(Cc2ccccc2)nnc1SCC(=O)Nc1nc(C)c(C)s1 | 9.3 |
| Oc1c(/C=C/C=C/C=Nc2ccccc2)sc(=S)n1Cc1ccccc1 | -5.14 |
| OCCC1CN(Cc2ccc3nsnc3c2)CCN1CCc1ccccc1 (stereo not shown) | -82.2 |
| COc1cccc(CNC(=S)Nc2cc(C)cc(C)c2)c1 | 6.62 |
| O=S(N1CCc2ccccc21)C12CC3CC(CC(C3)C1)C2 (stereo not shown) | -6.09 |
| CSc1ccc(/C=N\Nc2nncn2N)cc1.Cl | 10.9 |
| O=C(NCCc1ccccc1)C1CCC(=O)N(Cc2cccc(C(F)(F)F)c2)C1 (stereo not shown) | -14.2 |
| O=[N+]([O-])c1ccc(N2CCN(S(=O)(=O)c3ccccc3[N+](=O)[O-])CC2)cc1NCc1cccnc1 | -8.91 |
| O=C(CN1C(=O)S/C(=C\c2ccccc2F)C1=O)NCCCn1ccnc1 | -9.34 |
| O=C1/C(=C\c2ccsc2)NC(=S)N1c1ccccc1 | 15.4 |
| CCOC(=O)c1sc2nc(SCC#N)n(CCCN3CCCC3=O)c(=O)c2c1C | -62.9 |
| CCC1(C(=O)OC)CCc2c(cc(OC)c3ccccc23)C1=O (stereo not shown) | 3.07 |
| Cc1c(N=C/C=C/c2ccccc2)c(=O)n(-c2ccccc2)n1C | 11.1 |
| Cc1ccccc1OCCN1CCCC1 | 7.01 |
| Cc1nnc(SCC(=O)N(Cc2ccccc2)C(C)C)n1-c1ccccc1 | -5.28 |
| CCC(=O)Nc1cccc(C(=O)/C=C/c2ccccc2)c1 | -37 |
| O=C(CN1C(=O)S/C(=C\c2ccccc2Cl)C1=O)NCCCn1ccnc1 | -44.5 |
| CCc1cc2c(cc3c(=O)n(CC(=O)N4CCN(C)CC4)ncn32)s1 | -14.3 |
| COc1ccc(S(=O)(=O)N2CCOCC2)cc1NC(=O)COC(=O)C1CCC1 | -6.23 |
| O=C(Nc1cccc(NC(=O)c2ccccc2Cl)c1)c1ccc([N+](=O)[O-])o1 | -16.4 |
| CCN(CC)C(CNC(=O)CSc1nnnn1-c1ccc(C)c(C)c1)c1ccco1 (stereo not shown) | -54.5 |
